Screening data: PubChem, The Scripps Research Institute Molecular Screening Center
S1P1 ag: S1P1 (human) receptor agonism; 16,000 tested, 1.5% active; activation, % at 4.5 µM; AID 1044; P21453; S1P1 agonist cell-based reporter assay; in the data active means activation above about 80%
TLR4 MyD88 blk: TLR4-MyD88 interaction inhibition; Cell-based TLR4-MyD88 binding inhibition assay; 16,000 tested, 0.06% active; inhibition, % at 10 µM; AID 811; O00206; in the data active means inhibition above about 45%
KOR antag MB: antagonists of human kappa opioid receptor OPRK1, Maybridge library | inhibition, % at 9 µM | 16,000 tested, 0.4% active | OPRK1 cells, antagonist mode, fluorescence readout; in the data active means inhibition above about 50%
rat GALR2 agon: activates the rat galanin receptor 2 | cell-based GALR2 agonist screen | 16,000 tested, 0.5% active | activation, % at 10 µM | O08726; in the data active means activation above about 15%
* = called active by the depositor. This is a sample that favours compounds with a hit; in the whole collection about 2.5% have one here.

SMILES	S1P1 ag	TLR4 MyD88 blk	KOR antag MB	rat GALR2 agon
O=C1/C(=C/c2c(F)cccc2Cl)N2CCC1CC2	5	5	-12	-8
Cn1c(=O)n(C)c(=O)n(C)c1=O	2	4	8	-2
CN(C)Cc1c[nH]c2ccc(OCc3ccccc3)cc12	2	-9	24	-5
COc1cc2c(cc1OC)[C@@H]1C(=O)c3ccc4c(c3O[C@@H]1CO2)C[C@H](C(C)C)O4	110*	-11	-3	-11
Nc1c([N+](=O)[O-])cncc1[N+](=O)[O-]	111*	6	20	-4
Cc1c([N+](=O)[O-])cc2c(c1[N+](=O)[O-])C(C)(C)CC2(C)C	102*	2	8	-11
O=[N+]([O-])/C=C/c1ccc(OCc2ccccc2)cc1	22	-6	62*	-9
Cc1cc(OC(=O)N(C)C)nc(COc2ccc(Cl)cc2)n1	1	-1	20	-7
